Structures are written as SMILES. Activity calls are given as the source filed them. How the source made its calls: active means hit-call score of the fitted dose curve at least 0.9, where 1 is the maximum; inactive means score below 0.9.

A short description of this experiment: ATG_NFI_CIS: Attagene CIS-FACTORIAL HepG2 Assay for human Nuclear Factor I (NFI) (AID 2282989). The conditions noted are these: HepG2 cis-regulatory reporter, NFI response element transcription; actives raise or lower the signal. As for the experimental part:
ATG_CIS is a cell-based, multiplexed-readout assay that uses HepG2, a human liver cell line, with measurements taken at 24 hours after chemical dosing in a 24-well plate.ATG_NFI_CIS is one of 52 assay component(s) measured or calculated from the ATG_CIS assay. It is designed to make measurements of mRNA induction, a form of inducible reporter, as detected with fluorescence intensity signals by Reverse transcription polymerase chain reaction (RT-PCR) and Capillary electrophoresis technology.Data from the assay component ATG_NFI_CIS was analyzed into 1 assay endpoint. This assay endpoint, ATG_NFI_CIS, was analyzed with bidirectional fitting relative to DMSO as the negative control and baseline of activity. Using a type of inducible reporter, measures of mRNA for gain or loss-of-signal activity can be used to understand the reporter gene at the transcription factor-level as they relate to the gene NFIA. Furthermore, this assay endpoint can be referred to as a primary readout, because this assay has produced multiple assay endpoints where this one serves a reporter gene function. To generalize the intended target to other relatable targets, this assay endpoint is annotated to the dna binding intended target family, where the subfamily is nuclear factor I.
Human liver HepG2 cells are transiently transfected with multiple reporter transcription units (MRTUs) in 6-well plates using FuGene 6 reagent (Roche; 3 ml FuGene/1 mg DNA). The MRTU constructs are regulated by a cis-regulating element (promoter). […] A major difference between the CIS and TRANS system is that in CIS activities of endogenous TFs are measured, whereas the TRANS assay evaluates changes in activities of exogenous, chimeric NR-Gal4 proteins. […] At the end of 24 hour incubation, total RNA was isolated using TriZol reagent (Invitrogen). The isolated RNA is then reverse-transcribed using oligo(dT) primer and Mo-MLV reverse transcriptase (Invitrogen) with DNAse I (Ambion) treatment for 30 min. The one-tenth of the produced cDNA was amplified by PCR using Taq DNA polymerase (Invitrogen) and two reporter sequence-specific primers. The PCR products were fluorescently labeled by primer extension with 6-arboxyfluorescein (6-FAM) 5'-labeled reporter sequence-specific primer (2 min at 95 C, 20 s at 68 C and 10 min at 72 C) and these products were digested with 5U of HpaI (New England Biolabs) for 2h at 37 C. The fragments were purified using Qiaquick PCR columns (Qiagen), analyzed on an ABI 3130xL genetic analyzer (Applied Biosystems) with peak positions identified by using a set of X-rhodamine (ROX)-labeled MapMarker1000 molecular weight standards (BioVentures). The raw capillary electrophoresis data was processed using Attagraph software (Attagene).
As to `Nc1cc(Cl)cc(Cl)c1`, the result was inactive.
Take `O=C(O)CCl`: the compound was called inactive.
Regarding `O=C(O)C(Br)Br`, the call was inactive.
Still for that read-out and setting: as for `C=COCCCl`, the entry is “inactive”.
The same measure, in the same setting: with `c1cc(OCC2CO2)ccc1Cc1ccc(OCC2CO2)cc1` (stereo not given) the entry was “inactive”; with `CC1CCCC1.[C-]#[O+].[C-]#[O+].[C-]#[O+].[Mn]`, “inactive”.
For the compound `Cc1ccc(N(SC(F)(Cl)Cl)S(=O)(=O)N(C)C)cc1`, the AC50 (as a rule, the concentration at which the activity in the assay is half-maximal) is 17.3 µM (active).
On to `CC(C)C(=O)Cl`, for which the result was inactive.
The same measure, in the same setting: with `NNc1ccccc1` the entry was “inactive”.
On the same count and under the same terms, as for `C[C@]12CCC(=O)C(O)=C1CC[C@@H]1[C@@H]2CC[C@]2(C)C(=O)CC[C@@H]12`, the entry is “inactive”; as for `O=P1(NCCCl)OCCCN1CCCl` (stereo not given), “inactive”.
`Oc1ccc(C2(c3ccc(O)cc3)c3ccccc3-c3ccccc32)cc1`: the AC50 was 17.6 µM (active).
On to `Nc1c(Cl)c(Cl)c(Cl)c(Cl)c1Cl`, for which the call was inactive.
As to `CCc1cc(C)cc(CC)c1-c1c(OC(=O)C(C)(C)C)n2n(c1=O)CCOCC2`, the result was inactive.
Same read-out and setting: with `CC(C)(Cl)Cl` the entry was “inactive”; with `O=S(=O)(O)OOS(=O)(=O)O`, “inactive”.
With `COc1ccc(CO)cc1`, the result was inactive.
Same read-out and setting: with `CC1OC(C)OC(C)O1` (stereo not given) the entry was “inactive”.
Same read-out and setting: with `CCOP(=O)(OCC)OCC` the entry was “inactive”.
On the same count and under the same terms, with `O=CNC(N1CCN(C(NC=O)C(Cl)(Cl)Cl)CC1)C(Cl)(Cl)Cl` (stereo not given) the entry was “inactive”; with `ClCC(Cl)Cl`, “inactive”; with `Cc1ccc(C)c2ccccc12`, “inactive”.
For `N#CCNCC#N`, the compound was classed as inactive.
The same measure, in the same setting: as for `O=[N+]([O-])O`, the entry is “inactive”; as for `O=C=Nc1ccccc1`, “inactive”.
The same measure, in the same setting: with `[N-]=[N+]=CC(=O)OC[C@H](N)C(=O)O` the entry was “inactive”.
On to `CCc1cccc(C)c1N(C(=O)CCl)[C@@H](C)COC`, for which the compound was called inactive.
Still for that read-out and setting: as for `Cc1ncc(C[n+]2csc(CCO)c2C)c(N)n1`, the entry is “inactive”.
Same read-out and setting: as for `Nc1ccc([N+](=O)[O-])cc1N`, the entry is “inactive”; as for `CN(C)C(=O)C(c1ccccc1)c1ccccc1`, “inactive”; as for `c1ccc(Nc2ccc3ccccc3c2)cc1`, “inactive”.
Still for that read-out and setting: with `CCC(C)c1cc(C(C)(C)C)cc(-n2nc3ccccc3n2)c1O` (stereo not given) the entry was “inactive”; with `CC1CCC(=O)O1` (stereo not given), “inactive”.
Regarding `CC(=O)C=Cc1ccccc1`, the compound was called inactive.
Consider `BrCBr`, for which the compound was called inactive.
For the compound `O=P(O)(Oc1ccccc1)Oc1ccccc1`, the compound was classed as inactive.
With `O=C1C=CC(=O)C=C1`, the call was inactive.
The same measure, in the same setting: as for `CC(C)[C@@H](C(=O)O[C@@H](C#N)c1cccc(Oc2ccccc2)c1)c1ccc(Cl)cc1`, the entry is “inactive”; as for `CC(C)(c1cc(Cl)c(O)c(Cl)c1)c1cc(Cl)c(O)c(Cl)c1`, “inactive”.
The same measure, in the same setting: as for `CC(=O)/C=C/c1ccccc1`, the entry is “inactive”.

The values are drawn from PubChem BioAssay (EPA / NIEHS).
